Measured values taken from ChEMBL document CHEMBL1961873, “Compounds: GSK PKIS; Assays: Nanosyn kinase panel” (2012).

Key:
[1] = system: Epidermal growth factor receptor (Homo sapiens), P00533 [T790M]; conditions: at 1 µM
[2] = system: Epidermal growth factor receptor (Homo sapiens), P00533 [L858R,T790M]; conditions: at 0.1 µM
[3] = system: Epidermal growth factor receptor (Homo sapiens), P00533 [L858R,T790M]; conditions: at 1 µM
[4] = molecular target: Ephrin type-A receptor 2 (Homo sapiens) (UniProt P29317); conditions: at 0.1 µM
Chain of Ephrin type-A receptor 2 (Homo sapiens) (P29317 whole entry): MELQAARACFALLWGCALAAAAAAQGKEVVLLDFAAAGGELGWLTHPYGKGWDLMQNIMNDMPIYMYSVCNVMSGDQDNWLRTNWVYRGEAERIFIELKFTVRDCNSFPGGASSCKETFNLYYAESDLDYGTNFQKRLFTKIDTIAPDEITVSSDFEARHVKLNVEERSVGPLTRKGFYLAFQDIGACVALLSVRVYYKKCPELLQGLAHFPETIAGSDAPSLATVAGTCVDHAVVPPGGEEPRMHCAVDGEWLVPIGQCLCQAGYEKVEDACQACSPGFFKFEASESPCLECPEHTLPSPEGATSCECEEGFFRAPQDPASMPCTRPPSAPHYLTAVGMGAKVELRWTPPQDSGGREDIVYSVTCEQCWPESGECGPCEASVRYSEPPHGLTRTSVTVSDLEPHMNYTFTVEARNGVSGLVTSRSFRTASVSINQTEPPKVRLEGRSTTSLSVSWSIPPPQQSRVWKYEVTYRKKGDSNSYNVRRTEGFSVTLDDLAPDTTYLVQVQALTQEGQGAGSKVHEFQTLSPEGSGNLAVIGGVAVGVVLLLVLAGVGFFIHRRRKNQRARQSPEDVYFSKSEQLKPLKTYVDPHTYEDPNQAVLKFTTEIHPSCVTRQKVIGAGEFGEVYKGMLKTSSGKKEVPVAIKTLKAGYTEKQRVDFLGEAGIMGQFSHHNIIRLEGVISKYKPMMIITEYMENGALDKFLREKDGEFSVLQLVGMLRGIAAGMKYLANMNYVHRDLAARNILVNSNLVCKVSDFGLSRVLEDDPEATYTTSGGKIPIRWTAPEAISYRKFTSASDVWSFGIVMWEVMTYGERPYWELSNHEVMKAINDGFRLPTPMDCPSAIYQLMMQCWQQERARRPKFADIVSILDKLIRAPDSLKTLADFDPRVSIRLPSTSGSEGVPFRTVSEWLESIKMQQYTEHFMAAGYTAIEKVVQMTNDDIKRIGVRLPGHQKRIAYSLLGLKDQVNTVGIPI

[5] = molecular target: Ephrin type-A receptor 2 (Homo sapiens) (UniProt P29317); conditions: at 1 µM
[6] = molecular target: T1, Ephrin type-A receptor 3 (Homo sapiens) (UniProt P29320); conditions: at 0.1 µM
T1 sequence (whole entry): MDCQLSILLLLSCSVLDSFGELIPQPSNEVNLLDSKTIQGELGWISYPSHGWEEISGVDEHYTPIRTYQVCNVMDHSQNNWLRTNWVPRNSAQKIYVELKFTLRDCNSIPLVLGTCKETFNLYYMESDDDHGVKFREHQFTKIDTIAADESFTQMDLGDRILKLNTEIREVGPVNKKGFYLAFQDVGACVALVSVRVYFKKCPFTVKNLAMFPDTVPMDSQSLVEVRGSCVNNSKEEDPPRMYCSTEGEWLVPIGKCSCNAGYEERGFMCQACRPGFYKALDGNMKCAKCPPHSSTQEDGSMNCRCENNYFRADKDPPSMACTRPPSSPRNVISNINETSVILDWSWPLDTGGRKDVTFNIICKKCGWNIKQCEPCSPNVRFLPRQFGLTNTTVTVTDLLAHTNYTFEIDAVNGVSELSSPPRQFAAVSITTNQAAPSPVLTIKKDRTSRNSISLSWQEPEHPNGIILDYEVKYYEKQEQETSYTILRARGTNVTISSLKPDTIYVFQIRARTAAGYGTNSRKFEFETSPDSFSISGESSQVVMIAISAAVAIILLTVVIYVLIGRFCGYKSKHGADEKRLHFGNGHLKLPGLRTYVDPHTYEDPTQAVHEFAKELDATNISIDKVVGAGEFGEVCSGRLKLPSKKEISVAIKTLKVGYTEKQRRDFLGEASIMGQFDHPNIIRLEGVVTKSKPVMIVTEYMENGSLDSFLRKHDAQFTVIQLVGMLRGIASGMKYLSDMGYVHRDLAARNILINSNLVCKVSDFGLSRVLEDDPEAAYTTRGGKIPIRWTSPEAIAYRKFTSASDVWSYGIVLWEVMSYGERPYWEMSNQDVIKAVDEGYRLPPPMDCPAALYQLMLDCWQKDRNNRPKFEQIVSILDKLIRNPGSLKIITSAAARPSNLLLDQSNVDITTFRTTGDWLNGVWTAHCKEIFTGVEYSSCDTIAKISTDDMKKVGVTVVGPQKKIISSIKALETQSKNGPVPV

[7] = molecular target: T1, Ephrin type-A receptor 3 (Homo sapiens); conditions: at 1 µM
[8] = molecular target: Ephrin type-A receptor 4 (Homo sapiens) (UniProt P54764); conditions: at 0.1 µM
Chain of Ephrin type-A receptor 4 (Homo sapiens) (P54764 whole entry): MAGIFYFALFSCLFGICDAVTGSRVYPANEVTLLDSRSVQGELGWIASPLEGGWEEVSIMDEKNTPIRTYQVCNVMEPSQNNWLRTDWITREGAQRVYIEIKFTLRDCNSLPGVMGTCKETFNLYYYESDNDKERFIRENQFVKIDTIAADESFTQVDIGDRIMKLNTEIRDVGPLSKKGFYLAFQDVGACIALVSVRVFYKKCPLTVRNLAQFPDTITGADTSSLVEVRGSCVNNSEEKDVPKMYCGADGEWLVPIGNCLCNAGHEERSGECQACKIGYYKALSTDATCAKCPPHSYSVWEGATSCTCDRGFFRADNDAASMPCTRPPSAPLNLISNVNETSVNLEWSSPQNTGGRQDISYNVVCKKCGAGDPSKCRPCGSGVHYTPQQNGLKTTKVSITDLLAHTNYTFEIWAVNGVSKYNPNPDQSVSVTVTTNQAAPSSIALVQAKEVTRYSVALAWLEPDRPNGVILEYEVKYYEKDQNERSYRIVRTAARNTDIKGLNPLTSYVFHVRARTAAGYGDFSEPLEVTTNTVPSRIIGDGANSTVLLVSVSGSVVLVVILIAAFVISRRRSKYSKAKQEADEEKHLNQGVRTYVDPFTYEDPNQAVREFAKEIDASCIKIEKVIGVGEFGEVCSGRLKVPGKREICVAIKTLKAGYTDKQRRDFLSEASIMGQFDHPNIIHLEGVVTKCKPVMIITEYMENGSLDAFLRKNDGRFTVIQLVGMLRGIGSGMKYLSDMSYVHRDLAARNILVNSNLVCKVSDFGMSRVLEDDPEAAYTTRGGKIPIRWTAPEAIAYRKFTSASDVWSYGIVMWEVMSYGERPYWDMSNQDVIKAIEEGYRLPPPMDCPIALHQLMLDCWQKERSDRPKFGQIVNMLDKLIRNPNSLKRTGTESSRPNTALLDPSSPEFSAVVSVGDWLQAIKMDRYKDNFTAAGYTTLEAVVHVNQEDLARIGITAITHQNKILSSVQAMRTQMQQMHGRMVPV

[9] = molecular target: Ephrin type-A receptor 4 (Homo sapiens) (UniProt P54764); conditions: at 1 µM
[10] = molecular target: T2, Ephrin type-B receptor 2 (Homo sapiens) (UniProt P29323); conditions: at 0.1 µM
T2 sequence (whole entry): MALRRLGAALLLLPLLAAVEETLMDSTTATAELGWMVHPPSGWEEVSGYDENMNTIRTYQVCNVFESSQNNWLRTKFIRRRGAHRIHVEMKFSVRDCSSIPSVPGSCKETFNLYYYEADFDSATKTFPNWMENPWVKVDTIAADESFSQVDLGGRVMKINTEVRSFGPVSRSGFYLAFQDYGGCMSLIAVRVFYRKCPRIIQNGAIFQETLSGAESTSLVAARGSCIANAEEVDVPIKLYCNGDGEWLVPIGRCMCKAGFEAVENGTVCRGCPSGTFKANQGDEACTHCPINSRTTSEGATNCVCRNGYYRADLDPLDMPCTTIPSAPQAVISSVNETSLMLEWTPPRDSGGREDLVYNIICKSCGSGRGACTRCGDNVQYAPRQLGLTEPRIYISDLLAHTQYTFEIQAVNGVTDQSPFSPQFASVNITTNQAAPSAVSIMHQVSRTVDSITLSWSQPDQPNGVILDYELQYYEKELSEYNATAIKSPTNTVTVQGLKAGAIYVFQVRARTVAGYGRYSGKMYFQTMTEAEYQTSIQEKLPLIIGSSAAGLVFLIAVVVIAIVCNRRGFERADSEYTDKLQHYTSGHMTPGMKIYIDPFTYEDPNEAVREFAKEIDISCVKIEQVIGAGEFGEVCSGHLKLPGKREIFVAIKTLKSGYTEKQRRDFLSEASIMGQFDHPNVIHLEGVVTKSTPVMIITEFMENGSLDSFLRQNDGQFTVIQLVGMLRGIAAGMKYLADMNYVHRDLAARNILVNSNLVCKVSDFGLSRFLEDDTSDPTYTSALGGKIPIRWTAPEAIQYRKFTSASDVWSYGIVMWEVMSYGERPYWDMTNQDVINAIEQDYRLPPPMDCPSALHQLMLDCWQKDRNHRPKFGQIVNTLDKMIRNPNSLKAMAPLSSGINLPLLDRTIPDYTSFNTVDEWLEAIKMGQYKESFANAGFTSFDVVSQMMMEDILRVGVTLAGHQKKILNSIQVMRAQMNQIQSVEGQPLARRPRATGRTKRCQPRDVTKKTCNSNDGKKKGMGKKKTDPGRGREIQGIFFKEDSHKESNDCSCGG

[11] = molecular target: T2, Ephrin type-B receptor 2 (Homo sapiens); conditions: at 1 µM
[12] = molecular target: T3, Ephrin type-B receptor 3 (Homo sapiens) (UniProt P54753); conditions: at 0.1 µM
T3 sequence (whole entry): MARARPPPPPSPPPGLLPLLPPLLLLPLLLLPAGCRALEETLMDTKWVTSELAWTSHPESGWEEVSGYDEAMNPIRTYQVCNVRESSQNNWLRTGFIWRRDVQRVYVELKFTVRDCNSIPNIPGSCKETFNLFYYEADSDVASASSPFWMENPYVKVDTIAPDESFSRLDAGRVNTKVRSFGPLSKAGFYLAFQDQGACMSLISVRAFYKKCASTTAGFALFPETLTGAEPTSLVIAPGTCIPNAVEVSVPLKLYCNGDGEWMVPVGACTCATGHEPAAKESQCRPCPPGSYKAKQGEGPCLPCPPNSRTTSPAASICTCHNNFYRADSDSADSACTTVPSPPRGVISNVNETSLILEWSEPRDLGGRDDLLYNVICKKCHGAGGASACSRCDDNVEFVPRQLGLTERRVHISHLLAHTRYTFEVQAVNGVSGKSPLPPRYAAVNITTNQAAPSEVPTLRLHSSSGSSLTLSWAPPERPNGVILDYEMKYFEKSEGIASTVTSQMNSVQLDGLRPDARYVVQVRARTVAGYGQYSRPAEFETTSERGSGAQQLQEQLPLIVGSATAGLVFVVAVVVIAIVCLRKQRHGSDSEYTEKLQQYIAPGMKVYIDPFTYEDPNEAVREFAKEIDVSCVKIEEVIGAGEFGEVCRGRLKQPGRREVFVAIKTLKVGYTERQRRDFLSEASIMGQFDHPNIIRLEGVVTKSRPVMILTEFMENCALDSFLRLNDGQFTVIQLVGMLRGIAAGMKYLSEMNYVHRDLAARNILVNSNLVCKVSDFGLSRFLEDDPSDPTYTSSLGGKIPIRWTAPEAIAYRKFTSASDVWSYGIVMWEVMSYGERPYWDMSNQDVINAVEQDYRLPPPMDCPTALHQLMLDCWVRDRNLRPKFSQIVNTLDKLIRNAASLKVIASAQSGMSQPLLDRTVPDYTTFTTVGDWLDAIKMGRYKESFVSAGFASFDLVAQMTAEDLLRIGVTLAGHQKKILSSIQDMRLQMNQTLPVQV

[13] = molecular target: T3, Ephrin type-B receptor 3 (Homo sapiens); conditions: at 1 µM
[14] = molecular target: T4, Ephrin type-B receptor 4 (Homo sapiens) (UniProt P54760); conditions: at 0.1 µM
T4 sequence (whole entry): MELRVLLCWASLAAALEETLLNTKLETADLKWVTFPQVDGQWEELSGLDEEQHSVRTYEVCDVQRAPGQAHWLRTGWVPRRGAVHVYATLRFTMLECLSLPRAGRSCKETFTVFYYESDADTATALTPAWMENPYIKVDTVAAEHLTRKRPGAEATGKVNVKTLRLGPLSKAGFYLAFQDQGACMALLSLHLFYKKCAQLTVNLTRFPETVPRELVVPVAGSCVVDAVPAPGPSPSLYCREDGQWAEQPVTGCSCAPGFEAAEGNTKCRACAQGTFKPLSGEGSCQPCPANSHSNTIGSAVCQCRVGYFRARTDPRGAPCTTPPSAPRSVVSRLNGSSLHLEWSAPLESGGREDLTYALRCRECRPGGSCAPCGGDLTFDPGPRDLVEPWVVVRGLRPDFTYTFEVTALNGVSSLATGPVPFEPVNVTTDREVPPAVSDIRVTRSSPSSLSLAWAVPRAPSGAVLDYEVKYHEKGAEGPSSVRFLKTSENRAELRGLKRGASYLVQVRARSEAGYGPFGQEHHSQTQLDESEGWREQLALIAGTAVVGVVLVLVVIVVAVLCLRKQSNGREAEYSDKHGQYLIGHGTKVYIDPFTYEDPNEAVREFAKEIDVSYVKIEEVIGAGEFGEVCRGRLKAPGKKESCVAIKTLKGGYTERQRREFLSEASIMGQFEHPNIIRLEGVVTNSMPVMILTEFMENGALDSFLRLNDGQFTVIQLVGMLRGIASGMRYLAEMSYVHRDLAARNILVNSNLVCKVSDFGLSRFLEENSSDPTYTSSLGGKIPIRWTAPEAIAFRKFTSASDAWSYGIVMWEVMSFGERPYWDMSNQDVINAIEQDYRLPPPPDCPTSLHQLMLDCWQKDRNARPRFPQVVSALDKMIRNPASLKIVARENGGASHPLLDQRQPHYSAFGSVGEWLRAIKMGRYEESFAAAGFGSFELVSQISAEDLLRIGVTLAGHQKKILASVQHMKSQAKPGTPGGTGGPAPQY

[15] = molecular target: T4, Ephrin type-B receptor 4 (Homo sapiens); conditions: at 1 µM
[16] = molecular target: Receptor tyrosine-protein kinase erbB-2 (Homo sapiens) (UniProt P04626); conditions: at 0.1 µM
Chain of Receptor tyrosine-protein kinase erbB-2 (Homo sapiens) (P04626 whole entry): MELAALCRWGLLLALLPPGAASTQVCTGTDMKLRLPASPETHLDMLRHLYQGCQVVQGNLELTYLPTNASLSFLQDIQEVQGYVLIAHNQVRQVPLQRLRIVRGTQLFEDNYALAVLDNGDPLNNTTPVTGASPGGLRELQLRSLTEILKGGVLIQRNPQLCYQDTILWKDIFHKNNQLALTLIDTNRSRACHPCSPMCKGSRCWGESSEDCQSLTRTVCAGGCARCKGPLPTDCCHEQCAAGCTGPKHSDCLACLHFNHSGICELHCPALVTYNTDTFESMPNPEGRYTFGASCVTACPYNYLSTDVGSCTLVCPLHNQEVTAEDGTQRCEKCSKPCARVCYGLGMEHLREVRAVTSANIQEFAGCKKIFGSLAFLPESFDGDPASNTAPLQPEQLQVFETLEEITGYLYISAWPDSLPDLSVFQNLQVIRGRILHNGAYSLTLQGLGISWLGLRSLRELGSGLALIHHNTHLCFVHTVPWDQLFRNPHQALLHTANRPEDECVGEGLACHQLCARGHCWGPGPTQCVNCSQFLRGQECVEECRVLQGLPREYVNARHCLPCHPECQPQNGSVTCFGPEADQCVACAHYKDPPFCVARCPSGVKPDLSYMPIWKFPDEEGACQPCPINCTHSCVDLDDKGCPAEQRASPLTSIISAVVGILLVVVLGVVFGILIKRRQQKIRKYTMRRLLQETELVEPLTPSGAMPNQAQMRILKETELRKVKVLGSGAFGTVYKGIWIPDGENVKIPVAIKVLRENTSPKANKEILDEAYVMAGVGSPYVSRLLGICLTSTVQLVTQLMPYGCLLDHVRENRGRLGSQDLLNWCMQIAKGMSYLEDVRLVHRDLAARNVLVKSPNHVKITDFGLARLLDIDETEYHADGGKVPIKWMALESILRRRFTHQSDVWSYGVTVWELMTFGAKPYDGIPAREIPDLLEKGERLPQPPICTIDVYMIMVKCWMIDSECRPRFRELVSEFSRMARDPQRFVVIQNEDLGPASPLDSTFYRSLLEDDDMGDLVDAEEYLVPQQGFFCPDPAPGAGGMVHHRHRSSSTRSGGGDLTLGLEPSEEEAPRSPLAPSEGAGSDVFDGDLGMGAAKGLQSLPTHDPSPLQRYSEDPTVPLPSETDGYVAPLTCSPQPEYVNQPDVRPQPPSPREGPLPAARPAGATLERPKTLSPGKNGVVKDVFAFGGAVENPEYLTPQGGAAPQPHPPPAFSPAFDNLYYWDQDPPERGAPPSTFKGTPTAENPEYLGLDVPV

[17] = molecular target: Receptor tyrosine-protein kinase erbB-2 (Homo sapiens) (UniProt P04626); conditions: at 1 µM
[18] = molecular target: Receptor tyrosine-protein kinase erbB-4 (Homo sapiens) (UniProt Q15303); conditions: at 0.1 µM
[19] = molecular target: Receptor tyrosine-protein kinase erbB-4 (Homo sapiens) (UniProt Q15303); conditions: at 1 µM
[20] = molecular target: Tyrosine-protein kinase Fer (Homo sapiens) (UniProt P16591); conditions: at 0.1 µM;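 further: reported figures are averaged percent inhibition of FER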

Chain of Epidermal growth factor receptor (Homo sapiens), P00533 [L858R,T790M] (P00533 whole entry T790M/L858R, looked up): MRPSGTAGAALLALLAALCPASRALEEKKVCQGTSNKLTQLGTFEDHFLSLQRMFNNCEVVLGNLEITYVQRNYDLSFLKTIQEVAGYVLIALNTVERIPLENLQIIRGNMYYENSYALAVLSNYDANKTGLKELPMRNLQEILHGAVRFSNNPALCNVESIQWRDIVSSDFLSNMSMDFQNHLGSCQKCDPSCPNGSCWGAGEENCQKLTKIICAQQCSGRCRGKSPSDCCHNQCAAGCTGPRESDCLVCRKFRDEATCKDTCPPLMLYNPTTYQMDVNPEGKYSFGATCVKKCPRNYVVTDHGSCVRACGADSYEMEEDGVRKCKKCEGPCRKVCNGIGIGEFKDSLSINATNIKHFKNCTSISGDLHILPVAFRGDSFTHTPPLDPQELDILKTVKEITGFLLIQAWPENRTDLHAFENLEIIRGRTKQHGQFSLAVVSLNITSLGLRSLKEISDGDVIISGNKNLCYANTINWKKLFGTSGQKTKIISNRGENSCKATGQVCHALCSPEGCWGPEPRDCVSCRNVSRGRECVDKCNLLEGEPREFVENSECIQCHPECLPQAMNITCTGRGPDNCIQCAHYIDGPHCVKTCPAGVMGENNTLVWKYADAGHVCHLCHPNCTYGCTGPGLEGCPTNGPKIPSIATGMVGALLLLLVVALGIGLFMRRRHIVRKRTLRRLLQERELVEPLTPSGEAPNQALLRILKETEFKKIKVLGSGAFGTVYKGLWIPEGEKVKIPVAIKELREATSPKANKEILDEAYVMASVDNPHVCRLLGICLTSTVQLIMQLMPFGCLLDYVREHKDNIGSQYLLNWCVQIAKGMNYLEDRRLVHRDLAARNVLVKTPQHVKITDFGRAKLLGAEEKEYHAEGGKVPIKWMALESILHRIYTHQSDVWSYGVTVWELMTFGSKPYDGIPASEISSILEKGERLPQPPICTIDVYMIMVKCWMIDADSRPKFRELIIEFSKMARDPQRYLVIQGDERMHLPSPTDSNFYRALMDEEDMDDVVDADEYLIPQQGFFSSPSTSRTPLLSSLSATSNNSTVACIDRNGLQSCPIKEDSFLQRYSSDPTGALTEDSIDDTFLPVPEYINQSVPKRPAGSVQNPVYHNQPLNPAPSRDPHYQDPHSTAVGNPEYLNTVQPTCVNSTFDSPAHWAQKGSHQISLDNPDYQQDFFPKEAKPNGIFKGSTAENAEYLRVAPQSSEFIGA

Row | Structure (SMILES) | inhibition [1] [%] | inhibition [2] [%] | inhibition [3] [%] | inhibition [4] [%] | inhibition [5] [%] | inhibition [6] [%] | inhibition [7] [%] | inhibition [8] [%] | inhibition [9] [%] | inhibition [10] [%] | inhibition [11] [%] | inhibition [12] [%] | inhibition [13] [%] | inhibition [14] [%] | inhibition [15] [%] | inhibition [16] [%] | inhibition [17] [%] | inhibition [18] [%] | inhibition [19] [%] | inhibition [20] [%]
1 | CCn1c(-c2nonc2N)nc2c(C#CC(C)(C)O)nc(OC[C@H](N)c3ccccc3)cc21 | 4.71 | 0.92 | 2.55 | 0.4 | -0.31 | 2.11 | 1.87 | 5.06 | 4.87 | 0.04 | 0.23 | 0.72 | 1.06 | 1.68 | 1.24 | 0.79 | 3.43 | 6.48 | 28.9 | 2.98
2 | CCOc1ccc2c(-c3ccnc(Nc4cccc(C(F)(F)F)c4)n3)cnn2n1 | -0.36 | 0.8 | 0.09 | 1.2 | 0.67 | 1.59 | 5.76 | 6.67 | 9.91 | 7.74 | 9.64 | 3.96 | 2.33 | 1.01 | 2.81 | 4.13 | 2.54 | 7.09 | 6.85 | 1.8
3 | [O-][S+]1CCN(Cc2ccc(-c3ccc4ncnc(Nc5ccc(OCc6cccc(F)c6)c(Cl)c5)c4c3)o2)CC1 | 22 | 1.22 | 5.52 | 1.19 | 0.52 | 5.19 | 2.42 | 7.3 | 11.6 | 9.52 | 7.63 | 3.69 | 7.49 | 2.75 | 4.27 | 78.4 | 79.9 | 88.9 | 91.3 | 2.55
4 | Fc1ccc(-c2nn3ccccc3c2-c2ccncc2)cc1 | – | – | – | -1.52 | -1.41 | 3.94 | 5.1 | 5.14 | 11.7 | 5.2 | 17.7 | 4.48 | 8.05 | 1.73 | 4.73 | 1.52 | 2.31 | 10.8 | 27.2 | 1.5
5 | Nc1ncc(-c2cccc(S(N)(=O)=O)c2)c2scc(-c3ccc(F)c(Cl)c3)c12 | 5.52 | 1.23 | 3.47 | 41 | 89.7 | 27.4 | 68.6 | 54.9 | 92 | 67.8 | 88.7 | 9.18 | 22 | 49.3 | 87.1 | 4.06 | 6.32 | 13.2 | 29.6 | 5.25
6 | COc1cc2ncn(-c3cc(OCc4ccccc4C(F)(F)F)c(C(=O)N(C)C)s3)c2cc1OC | -1.36 | 0.72 | -1.46 | -1.69 | -2.94 | 2.89 | 1.92 | 2.87 | 4.19 | 0.66 | 3.29 | 2.32 | 0.33 | -1.02 | 1.55 | 0.2 | -1.05 | 2.15 | – | -0.2
7 | Fc1ccc(-c2nn3ncccc3c2-c2ccnc(Nc3ccc4c(c3)OCCO4)n2)cc1 | 63.8 | 45.5 | 88.1 | 2.48 | 14.4 | 7.69 | 18.2 | 17.1 | 55.5 | 34.3 | 73.6 | – | 16.2 | 20.1 | 64.8 | 11 | 41.4 | 84.3 | 94.6 | 1.71
8 | COc1cc(/C=N/Nc2ncnc3[nH]ncc23)ccc1O | 4.2 | -0.56 | 5.5 | 6.02 | 21 | 5.55 | 16.5 | 14.9 | 55.3 | 11.7 | 38.7 | 3.99 | 5.19 | 5.34 | 20.9 | 2.03 | 4.08 | 13.4 | 21.1 | 3.03
